This is a sample that favours compounds with a hit; in the whole collection about 12% have one here.
L3MBTL1 block = inhibitors of human L3MBTL1; Potency, µM (titrated, usually from 57.1 µM), inactives show at the highest dose activity, negative = inhibition, actives largely listed as inhibitors; Q9Y468; AlphaScreen L3MBTL1–H3K9me1 peptide binding; 0.66% of 230,000 active; AID 485360; further: on the % scale 0 is the no-effect control and ±100 the full control effect; nearly all actives have a fitted effect of over 60% in size
Target sequence (Q9Y468 whole entry, looked up): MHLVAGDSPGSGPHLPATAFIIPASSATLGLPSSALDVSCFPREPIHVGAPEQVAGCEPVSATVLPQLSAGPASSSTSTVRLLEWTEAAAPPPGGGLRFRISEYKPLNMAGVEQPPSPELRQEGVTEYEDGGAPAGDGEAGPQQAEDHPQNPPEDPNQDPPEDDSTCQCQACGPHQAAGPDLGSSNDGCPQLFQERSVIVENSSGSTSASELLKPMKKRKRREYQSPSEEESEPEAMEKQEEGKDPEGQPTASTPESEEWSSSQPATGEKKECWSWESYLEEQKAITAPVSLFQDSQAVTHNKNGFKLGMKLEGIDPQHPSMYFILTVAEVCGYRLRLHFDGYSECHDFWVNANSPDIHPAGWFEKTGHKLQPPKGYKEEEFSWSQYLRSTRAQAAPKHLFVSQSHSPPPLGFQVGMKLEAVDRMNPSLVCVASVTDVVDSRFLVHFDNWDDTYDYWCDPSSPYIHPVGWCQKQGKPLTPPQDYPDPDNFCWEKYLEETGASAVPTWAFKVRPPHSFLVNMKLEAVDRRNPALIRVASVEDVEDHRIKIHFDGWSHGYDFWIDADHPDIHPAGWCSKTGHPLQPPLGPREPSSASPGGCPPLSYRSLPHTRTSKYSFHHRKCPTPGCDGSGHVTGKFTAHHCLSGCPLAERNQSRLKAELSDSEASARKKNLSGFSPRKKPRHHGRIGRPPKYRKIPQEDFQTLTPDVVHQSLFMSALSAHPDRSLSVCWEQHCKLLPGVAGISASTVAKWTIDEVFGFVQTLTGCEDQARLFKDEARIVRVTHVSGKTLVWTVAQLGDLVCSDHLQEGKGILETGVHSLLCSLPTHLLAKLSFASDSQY
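AlphaScreen proximity signal between nickel-chelate acceptor and streptavidin donor beads (final 10 ug/mL) reports binding of 50 nM L3MBTL1 to 75 nM biotin-H3 K9me1 peptide; complex incubated with compounds 30 min at room temperature; cefsulodin titration as control.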
HP1b chromo inh = blocks HP1-beta chromodomain binding to methylated histone tails; P83916; AlphaScreen HP1-beta / biotin-H3K9me3 peptide binding; Potency, µM (titrated, usually from 114 µM), for the others: top-dose activity change, negative = inhibition, actives largely listed as inhibitors; 0.56% of 390,000 active; further: nearly all actives have a fitted effect of over 70% in size
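HP1-beta protein (50 nM final) preincubated 30 min at room temperature with biotinylated H3(1-18)K9me3 peptide (50 nM) in PBS pH 7.4, 0.01% Tween-20, then compound added for 30 min. AlphaScreen streptavidin donor/nickel chelate acceptor beads (10 ug/mL final), 30 min dark, luminescence read.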
G9a block = blocks human histone lysine methyltransferase G9a | Q96KQ7 | G9a H3K9 monomethylation, AlphaScreen, 2 h | Potency, µM (doses to about 102 µM), for inactives: at the top dose activity, negative = inhibition, actives largely listed as inhibitors | 8.8% of 350,000 active | AID 504332; further: on the % scale 0 is the no-effect control and ±100 the full control effect; nearly all actives have a fitted effect of over 75% in size
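Quantitative HTS format: methyltransferase activity on a biotin-tagged H3K9 peptide is measured by AlphaScreen, using a rabbit anti-monomethyl-H3K9 antibody with streptavidin donor and anti-IgG acceptor beads. Final levels are 20 nM enzyme, 500 nM peptide, 20 uM SAM; 2 h RT.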
BAZ2B inh = inhibitors of human BAZ2B bromodomain; AID 504333; 4.4% of 360,000 active; Potency, µM (titrated, usually from 114 µM), without a hit: at the top dose activity change, negative = inhibition, hits mostly inhibitors; AlphaScreen BAZ2B-H3K14Ac peptide displacement; Q9UIF8; further: on the % scale 0 is the no-effect control and ±100 the full control effect; nearly all actives have a fitted effect of over 60% in size
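AlphaScreen displacement: compounds (up to 110uM) incubated 30 min at room temperature with a preformed 50 nM BAZ2B/50 nM biotinylated H3K14Ac peptide complex in PBS pH 7.4 with Tween-20. Donor and acceptor beads at 10 ug/mL final added, 20 min light-protected before reading.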
JMJD2A Tudor = inhibitors of human JMJD2A Tudor domain. O75164. AlphaScreen JMJD2A-Tudor / H3K4me3 peptide binding. Potency, µM (series often up to 114 µM), for inactives: top-dose activity change, negative = inhibition, usual class: inhibitors. 4.4% of 390,000 active. AID 504339; further: on the % scale 0 is the no-effect control and ±100 the full control effect; nearly all actives have a fitted effect of over 50% in size
Sfp PPTase inh = inhibitors of Bacillus subtilis Sfp phosphopantetheinyl transferase. 3.5% of 310,000 active. Q9F4F7. Potency, µM, for inactives: largest response in the series, negative = inhibition, actives largely listed as inhibitors. Biochemical Sfp PPTase activity, qHTS;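 further: the enzyme is Sfp with the accession as filed and its product quenches rhodamine fluorescence; 0% = enzyme reaction without inhibitor and -100% = no enzyme wells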
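After 15 min at room temperature with compound, 15 nM Sfp received 5 uM rhodamine-CoA plus 12.5 uM BHQ-2-ybbR (50 mM Hepes pH 7.6, 10 mM MgCl2). Rate came from the fluorescence difference over 30 min, ex 525/em 598 nm.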
The depositor's hits bear a star; ? = inconclusive; nt = no result shown; [ ] = remark or other dose. The call rests on the fitted dose curve; in most records, active means well fitted curve in the direction sought with a large enough effect; inconclusive means small, poorly fitted or top-dose-only effect, or another doubt; inactive means no such curve, though single readings can be large; an effect the other way counts as inactive or inconclusive. Potency means the concentration at half of the fitted maximal effect.

SMILES	L3MBTL1 block	HP1b chromo inh	G9a block	BAZ2B inh	JMJD2A Tudor	Sfp PPTase inh
CCOC(=O)Cc1csc(NC(=O)CCCc2ccccc2)n1	-15%	31%	50µM*	-38%	-27%	?
COC(=O)c1cc(NC(=O)c2c(Cl)cnn2C)cc(C(=O)OC)c1	10%	23%	22%[59 µM]	3%	-9%	11%
CCC(O)CC(C(=O)NNc1ccccc1)C(=O)NNc1ccccc1 (stereo not given)	11%	?	7.9µM*	-2%	-16%	5%
Cc1ccccc1-c1cncnc1NCc1ccccc1	nt	nt	8%[0.501 µM]	nt	nt	-17%
CCOC(=O)N1CCN(C(=O)C2CCN(CC3CCCCC3)CC2)CC1	0%	-14%	35µM*	-26%	8.9µM*	11%
O=C(C[n+]1cn(C(F)F)c2ccccc21)c1ccc(Br)cc1	-14%	40%	-7%[59 µM]	50µM*	-22%	-14%
Cc1ccc2c(-c3csc(N)n3)c[nH]c2c1	nt	nt	45µM*	-27%	nt	-19%
S=C(NCCc1ccccc1)N1CCn2cccc2C1c1cccnc1 (stereo not given)	3%	-24%	?	?	?	-5%
Cc1cc(C)n(C(=O)CNC(=O)c2ccco2)n1	5%	20%	71µM*	3%	-24%	10%
CCOC(=O)c1cc2c(=O)n3ccccc3nc2n(Cc2ccco2)c1=NC(=O)c1ccccc1OC	6%	7%	-29%	-26%	?	35µM*
Cc1noc(C)c1C(=O)N1CCC[C@@]2(CCN(c3cccc(-c4ccccc4)c3)C2)C1	nt	nt	-6%[12.7 µM]	nt	nt	2%
COc1cccc(NC(=S)NC(=O)/C=C/c2ccco2)c1	-27%	-12%	45µM*	50µM*	?	-13%
O=S(=O)(c1cccc(C(F)(F)F)c1)N1CCC(Oc2ccc(-n3cnnn3)cc2)CC1	nt	46%	9%[59 µM]	2%	-9%	nt
C=CCSc1nc(=O)n2ccc(C)cc2n1	nt	13%	-34%	-23%	-12%	1%
CC(C)[C@@H](C(=O)N1CCN(C(=O)OC(C)(C)C)CC1)n1cc(CCO)nn1	1%	32%	-40%[59 µM]	-23%	5%	15%
Cc1ccc(C(=O)Nc2ccc(N3CCOCC3)cc2N2CCOCC2)cc1	nt	3%	-28%	-28%	-27%	6%
Cc1csc(NC(=O)Cn2nc(C)c([N+](=O)[O-])c2C)n1	-1%	13%	-3%	-5%	-13%	14%
O=C(Oc1ccc(Br)cc1C(=S)N1CCCCC1)c1cc([N+](=O)[O-])cc([N+](=O)[O-])c1	nt	?	?	?	?	-2%
O=C(NCc1ccc(F)cc1)c1cc(-c2cccs2)on1	7%	17%	1%	13%	-12%	45µM*
O=C(Nc1ccc2oc(-c3ccncc3)nc2c1)c1ccc(Br)o1	nt	-3%	32µM*	-19%	-14%	4%
CCCCn1c(SCC(=O)NCc2ccco2)nc2ccc(N3CCOCC3)cc2c1=O	-5%[11.4 µM]	29%	4%[12.7 µM]	-13%	-30%	45µM*
COc1ccccc1S(=O)(=O)N1CCN(c2nc(-c3cccs3)nc3ccccc23)CC1	nt	37%	nt	nt	-14%	nt
Fc1ccc(CSc2nnc(-c3ccccn3)o2)cc1	0%	47%	10%[59 µM]	-5%	1%	11%
O=C(Cn1nc(-c2ccc(Cl)cc2)c2ccccc2c1=O)NN1CCOCC1	3%	35%	-8%	-3%	-3%	15%
COc1ccc(S(=O)(=O)N2CCC(C(=O)Nc3ccccc3N3CCCC3)CC2)cc1OC	nt	11%	45µM*	-36%	-22%	8%
SMILES	L3MBTL1 block	HP1b chromo inh	G9a block	BAZ2B inh	JMJD2A Tudor	Sfp PPTase inh
NC(=O)c1cc(N)ccc1N1CCCC1	-2%	-9%	?	-39%	?	-5%
COc1cc(N2C(=O)C=CC2=O)ccc1N1C(=O)C=CC1=O	nt	?	nt	nt	4.5µM*	nt
CCc1ccc(Nc2nc3ccccc3c(=O)s2)cc1	1%	39%	-5%[59 µM]	-2%	-1%	-14%
COc1ccc(CCNC(=O)c2nn(C)c3c2CS(=O)(=O)c2ccccc2-3)c(OC)c1	nt	54%	-1%	50µM*	-23%	6%
COCCN(C(=O)C1CC(=O)N(Cc2ccc(C)cc2)C1)c1c(N)n(CC(C)C)c(=O)[nH]c1=O (stereo not given)	9%	50%	6%[2.33 µM]	0%	-5%	nt
CCN(CC)C(=O)c1sc(NC(=O)c2ccoc2C)c(C(=O)OC)c1C	-4%	?	13µM*	0%	-29%	32µM*
S=c1[nH]nc(C2CCCCC2)n1/N=C/c1cccc(Cl)c1Cl	nt	-14%	8.9µM*	-4%	-36%	-3%
CCOc1ccccc1-c1nc(C(N)=O)c2c(n1)n(-c1ccc3c(c1)OCO3)c(=O)n2C	nt	18%[57 µM]	21%[59 µM]	1%	-16%	nt
O=C(Cc1ccc(Br)cc1)NC1CCSC1=O (stereo not given)	nt	20%	28%[59 µM]	-4%	-15%	8%
CCOC(=O)N/N=C1/C[C@@H](O)[C@@H](O)[C@@H]2[C@@H]3C(=O)N(Cc4ccccc4)C(=O)[C@H]3CC[C@H]12	nt	nt	nt	nt	nt	16%
O=C(c1ccc2c(c1)OCO2)[C@@H]1[C@@H]2C(=O)N(C3CCCCC3)C(=O)[C@@H]2C2c3ccccc3C=CN21 (stereo not given in full)	-11%	25%	32µM*	-28%	-17%	0%
COc1cccc(-c2nc(CS(=O)CC(=O)NCc3ccc4c(c3)OCO4)c(C)o2)c1 (stereo not given)	nt	15%	50µM*	-29%	-24%	12%
O=C(c1ccc(NS(=O)(=O)c2ccc3[nH]c(=O)[nH]c3c2)cc1)N1CCN(c2ccccc2O)CC1	1%	-11%	11%[0.501 µM]	1%	-20%	nt
O=C(COc1ccc(Cl)cc1)Nc1ccc(N2CCN(C(=O)c3ccco3)CC2)cc1	-6%	-9%	?	?	?	21%
Oc1ccc2ccccc2c1CN1CCCC1	-7%	8%	6.3µM*	-20%	2%	6%
COc1ccc(C2Nc3ccccc3C(=O)N2Cc2ccco2)cc1COc1c(C)cccc1C (stereo not given)	nt	38%	nt	nt	?	nt
COc1cccc(Cn2c(=O)c(-c3cccc(C#N)c3)nc3cnc(N4CCOCC4)nc32)c1	nt	nt	8%[0.501 µM]	nt	nt	23%

High-throughput results from PubChem.
